Screening results from PubChem BioAssay.
PTK2B oligo ant: antagonists of Pyk2 self-association, primary screen, Q293 cells, FERM NanoBiT luminescence, HTS; active compounds read low; 0.83% of 99,000 active; Protein-tyrosine kinase 2-beta (Homo sapiens), Q14289; z-score (the deposit names both 25 µM and 10 µM);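 active = Z-score of -3 or lower, scaled per plate to the spread of control and sample wells; inactive = z-score above -3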;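 also: negative z-score means lost luminescence so less FERM oligomerization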
PostGolgi yeast: phenotypic screen on post-Golgi transport, primary screen; post-Golgi transport phenotypic cell assay; inhibition, % at 10 µM; 0.9% of 98,000 active; AID 739, 2007;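 also: yeast cells grown in 1536-well plates; yeast grown about 18 h at 30C before absorbance read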
Cav32 inh: Cav3.2 calcium influx blockers – cell-based, Fluo-4 calcium fluorescence, FDSS, MLSMR library, primary screen | Voltage-dependent T-type calcium channel subunit alpha-1H (Homo sapiens), O95180 | Cav3.2-expressing cells; active compounds read low | B-score at 10 µM | 4% of 100,000 active;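 active = single-dose well whose peak fluorescence ratio is a statistical outlier from its plate by either plate-standardised score or position-corrected B-score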
PostGolgi ctrl: growth inhibition of yeast control strain, primary screen, counter-screen for post-Golgi transport modulator project | efflux-deficient yeast background strain, growth absorbance A615, 16 h | inhibition, % at 10 µM | 5% of 98,000 active
The depositor's hits bear a star. Rows were chosen to be rich in hits. Some 8% of all compounds tested hit in one or more screens of this group. Rule as the data show it, unless noted: active = inhibition above about 30%; inactive = the rest.

Results for CCCC1(c2ccccc2)NC(=O)N(CC(=O)c2[nH]c(C)c(C(=O)OCC)c2C)C1=O (stereo not given) ?
PTK2B oligo ant: -1.8; PostGolgi yeast: 2; Cav32 inh: -5.6*; PostGolgi ctrl: 3

How did Cc1ccc(S(=O)(=O)C2(C(=O)N3CCCCCC3)CC2)cc1 do in these assays?
PTK2B oligo ant: -0.45; PostGolgi yeast: 3; Cav32 inh: 1.3; PostGolgi ctrl: 6

What do the screens show for `C=CCNc1oc(Cc2cccc3ccccc23)nc1C#N`?
PostGolgi yeast: -15; Cav32 inh: -3; PostGolgi ctrl: 19

How did CCc1cccc(CC)c1NC(=O)CSc1nc2ccc(N3C(=O)C4C5C=CC(C5)C4C3=O)cc2s1 (stereo not given) do in these assays?
PTK2B oligo ant: -0.56; PostGolgi yeast: -12; Cav32 inh: -1.3; PostGolgi ctrl: 30*

What do the screens show for `O=C(CCCN1C(=O)c2ccccc2C1=O)Oc1ccc(F)cc1`?
PTK2B oligo ant: -0.06; PostGolgi yeast: -6; Cav32 inh: 0.6; PostGolgi ctrl: 38*

What do the screens show for `CCCc1nc(N2CCOCC2)c(C#N)c2c1CCCC2`?
PTK2B oligo ant: 0.07; PostGolgi yeast: -1; Cav32 inh: -2.7; PostGolgi ctrl: 39*

What do the screens show for `CCOC(=O)c1c(NC(=O)Nc2ccc(Cl)cc2)sc(C)c1C`?
PTK2B oligo ant: -0.48; PostGolgi yeast: -16; Cav32 inh: 0.67; PostGolgi ctrl: 0

How did Cc1nnc(-c2cccc(Br)c2)c2cn(-c3ccc(Br)cc3)nc12 do in these assays?
PTK2B oligo ant: -0.65; PostGolgi yeast: 64*; Cav32 inh: 0.27; PostGolgi ctrl: 49*

Results for O=C(NCc1ccc(Cl)cc1)c1ccc(Cn2cc(C(F)(F)F)ccc2=O)cc1 ?
PTK2B oligo ant: 0.72; PostGolgi yeast: 24; Cav32 inh: -5.7*; PostGolgi ctrl: 14

How did O=S(=O)(NCCSc1ccccc1)c1ccc(F)cc1 do in these assays?
PTK2B oligo ant: 2.5; PostGolgi yeast: 8; Cav32 inh: -5.7*; PostGolgi ctrl: 19

How did O=c1oc2ccccc2n1CSc1nc2ccccc2s1 do in these assays?
PTK2B oligo ant: 0.2; PostGolgi yeast: -10; Cav32 inh: -4.1*; PostGolgi ctrl: 18

How did CCOC(=O)Cc1csc(SCc2nc3sc4c(c3c(=O)[nH]2)CCC4)n1 do in these assays?
PTK2B oligo ant: -0.12; PostGolgi yeast: -7; Cav32 inh: -1.6; PostGolgi ctrl: 20

What do the screens show for `COc1ccc(NC(=O)/C(Cl)=C(/Cl)S(=O)(=O)Cc2ccc(C)cc2)cn1`?
PTK2B oligo ant: 0.16; PostGolgi yeast: 97*; Cav32 inh: 0.46; PostGolgi ctrl: 84*

How did COC(=O)CSc1nc(-c2ccccc2)c2c(c1C#N)CCCC2 do in these assays?
PTK2B oligo ant: -2.1; PostGolgi yeast: 1; Cav32 inh: -2.8; PostGolgi ctrl: 7

How did Cc1cccc(NC(=S)N(CCN(C)C)C(C)c2ccccn2)c1 (stereo not given) do in these assays?
PTK2B oligo ant: 1.2; PostGolgi yeast: 11; Cav32 inh: 0.013; PostGolgi ctrl: -7

How did CC(C)Oc1ccccc1C1CC(=O)Nc2c1c(=O)n(C)c(=O)n2C (stereo not given) do in these assays?
PostGolgi yeast: -9; PostGolgi ctrl: 10

What do the screens show for `CCc1ccc(-c2nc(CN3CCCC(C(=O)NCCc4ccc(OC)c(OC)c4)C3)c(C)o2)cc1` (stereo not given)?
PTK2B oligo ant: -0.97; PostGolgi yeast: 7; Cav32 inh: -5.8*; PostGolgi ctrl: 3

What do the screens show for `O=C(O)c1ccc(-n2nnnc2Oc2cccc3cccnc23)cc1`?
PTK2B oligo ant: 1.4; PostGolgi yeast: 24; Cav32 inh: 0.4; PostGolgi ctrl: 1

Results for Cc1ccc(CNC(=O)CS(=O)Cc2nc(-c3ccccc3C)oc2C)cc1 (stereo not given) ?
PostGolgi yeast: 0; Cav32 inh: -4.5*; PostGolgi ctrl: 11

Results for C=CCc1ccc(OCCCOc2ccc(C)cc2OC)c(OC)c1 ?
PTK2B oligo ant: -0.26; PostGolgi yeast: -7; Cav32 inh: -0.47; PostGolgi ctrl: 1

Results for CC(C)CNC(=S)NC(=O)c1ccc([N+](=O)[O-])cc1 ?
PTK2B oligo ant: -0.33; PostGolgi yeast: -1; Cav32 inh: -0.084; PostGolgi ctrl: 32*

Results for C=C(C)COc1ccc(-c2[nH]ncc2-c2ccc(OC)c(OC)c2)c(O)c1 ?
PTK2B oligo ant: -1.7; PostGolgi yeast: -12; Cav32 inh: -1.1; PostGolgi ctrl: 29

Results for Clc1ccc(CSc2nnnn2-c2ccc3c(c2)OCO3)c(Cl)c1 ?
PTK2B oligo ant: -1.5; PostGolgi yeast: 2; Cav32 inh: -3.5*; PostGolgi ctrl: 13

Results for O=c1c(C=Nc2ccc(Cl)cc2)c[nH]n1-c1cccc(Cl)n1 ?
PTK2B oligo ant: 0.14; PostGolgi yeast: 0; Cav32 inh: 0.84; PostGolgi ctrl: -2
